# mHTT-CaM PPI inh: inhibitors of human mutant huntingtin-calmodulin interaction; P42858; AlphaScreen His-mHTT/GST-CaM binding, luminescence; inhibition, % at 15 µM; 3.6% of 190,000 active; AID 1671202;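 note: 0% = both proteins with DMSO and 100% = one protein alone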
# Pf apPOL inh: Pf-apPOL DNA polymerase inhibition; Recombinant Pf-apPOL, molecular beacon fluorescence, 1.5 h; AID 1794808; inhibition, % at 10 µM; 0.25% of 210,000 active
# * marks the source's active call; other numbers are inactive results; . = no result given; ! = not active in a repeat. Compounds with a hit are over-represented: about 3.6% of the library has one in this group of screens. Cut-off read from the data, not from the text of the source: active = inhibition above about 50%; inactive = the rest.
SMILES,mHTT-CaM PPI inh,Pf apPOL inh
C=C(C)COc1ccc2c(=O)c(-c3ccccc3)coc2c1,-10,-4
Cc1ccc(C)c(C(=O)N(CCn2cccn2)c2nc3c(F)cccc3s2)c1,-11,-6
O=C1C(=Cc2c[nH]c3ccccc23)C(=O)c2ccccc21,57*!,0
O=C(CSc1ccccc1)N1CCc2c(nc3cc(-c4ccccc4)[nH]n3c2=O)C1,37,17
Cc1ccc(C(=O)Sc2nc(C)cc(C)n2)cc1,71*,0
CCC(=O)NC(=Nc1nc(C)c2cc(C)c(C)cc2n1)NC(=O)CC,2,52*
Cc1cccc(CNC(=O)c2nn(C)c3c2CN(C(=O)Cc2cccs2)CC3)c1,69*,-10
Cc1cc2ccccc2n2c(SCC(=O)NCCc3ccccc3)nnc12,-21,0
CC(=O)N(C1=C(NC2CCCCC2)C(=O)c2ccccc2C1=O)c1ccc(F)c(F)c1,48,-6
Cc1cc(OCC(=O)Nc2ccccc2Cl)nc(N2CCCCC2)n1,-13,0
CON(C)C(=O)C1CN(C(=O)COc2ccccc2F)C1,-18,-1
CNC(=O)N1CCCC(c2cccc(C(=O)N3CCN(c4ccccn4)CC3)c2)C1 (stereo not drawn),-1,-3
CCC1CCCCN1C(=O)c1nn2c(c1Cl)NC(c1ccccc1)CC2C(F)(F)F (stereo not drawn),87*,-6
Cc1ccc(S(=O)(=O)c2ccccc2)cc1S(N)(=O)=O,-5,-7
O=C(Nc1ccccc1)Nc1ccc2nnc(C3CC3)n2c1,0,1
Cc1cccc(Oc2nccnc2N2CCC(C(=O)NCc3ccccc3)CC2)c1,6,-5
Cc1ccc(C2=N/C(=C\c3ccc(Br)cc3)C(=O)O2)cc1[N+](=O)[O-],-1,-8
COC(=O)c1ccc(=O)oc1,-8,.
O=C(C1CCCC1)N1CCCC1c1nc(-c2cccc(C(F)(F)F)c2)no1 (stereo not drawn),0,-5
COc1ccc(OC)c(S(=O)(=O)N2CCC3(C2)C(=O)Nc2ccccc23)c1 (stereo not drawn),99*,-4
O=C(Nc1ccc2c(c1)OCO2)c1ccc(Br)cc1,0,-1
O=C(CCS(=O)(=O)c1ccc(Cl)cc1)Nc1ccccc1-c1nc2ccccc2[nH]1,-14,-4
O=C1NC(=O)N(c2ccccc2F)C(=O)/C1=C/c1cn(CC(=O)N2CCCC2)c2ccccc12,75*,-1
CCc1nn(-c2ccc(C)cc2)c(CC)c1C(=O)N1CCN(C)CC1,3,-5
O=C(Nc1nc(-c2ccco2)cs1)c1ccc(-n2cccn2)nn1,56*,30
SMILES,mHTT-CaM PPI inh,Pf apPOL inh
Cc1cccc(N2CCN(C(=O)c3ccc(-c4cccnc4)nc3)CC2)c1C,64*,0
CN(CCCNC(=O)C1CCCN(c2ccc(N3CCOCC3)nn2)C1)c1ccccc1 (stereo not drawn),55*,-5
O=C(c1ccccc1)c1c(-c2ccccc2)csc1Nc1ccccc1,.,6
CS(=O)(=O)NCCSCc1ccc(Cl)c(Cl)c1,4,-2
CCC(=O)Nc1cccc(-c2noc(C3CCCN(C(=O)c4ccccc4C)C3)n2)c1 (stereo not drawn),5,-4
CC(=O)N1N=C(c2c(-c3ccccc3)c3cc(Cl)ccc3[nH]c2=O)CC1c1ccccc1Cl (stereo not drawn),93*,-2
COc1cccc(C(=O)N2CCC3(C2)C(=O)Nc2ccccc23)c1OC (stereo not drawn),-1,-2
COc1cc(/C=C(\C#N)c2nc3ccc(C)cc3[nH]2)ccc1OCC#N,70*,-4
CCOc1ccc(N2C(=O)/C(=C\c3cccs3)S(=O)(=O)C2c2cccc([N+](=O)[O-])c2)cc1 (stereo not drawn),31,-5
COc1cc(OC)c(NC(=O)N2CC(C)Oc3ccccc32)cc1Cl (stereo not drawn),0,-3
CC(=O)NCc1ccc(-n2cnc(C)c2)cc1,8,3
Cc1nccn1CCOCCOc1ccccc1C(C)(C)C,11,-4
CC1(C(=O)NCc2ccccc2)CCC(=O)N1Cc1cccc(F)c1 (stereo not drawn),-5,2
C=CCn1c2ccccc2c2nnc(SCC(=O)Nc3ccc(S(N)(=O)=O)cc3)nc21,2,5
COc1ccccc1-n1nc(C(=O)N2CCC(Cc3ccccc3)CC2)c2ccccc2c1=O,58*,-2
Cc1nn(Cc2ccc(Cl)cc2)c(C)c1NC(=O)c1noc2c1CCCC2,96*,-2
COc1ccc(Cl)cc1C(=O)N1CCN(c2ccccc2F)CC1,-1,-11
COc1cccc(CC(=O)N2CCCC2c2ccccc2C)c1 (stereo not drawn),-1,-3
Cc1ccc(CNc2ccc3c(c2)ncn3C)cc1,25,-7
CCN(CC)c1ccc(C#N)cc1,.,1
COc1cc(C2CC(=O)Oc3c(C(CCN4CCOCC4)c4ccc(N(C)C)cc4)c(OC)cc(OC)c32)cc(OC)c1OC (stereo not drawn),65*,-4
CCn1cc(C2=CCN(C(=O)Nc3ccc4c(c3)OCCO4)CC2)c2cccnc21,34,-4
COc1ccc(C2CC(C(F)(F)F)n3ncc(C(=O)N4CCOCC4)c3N2)cc1 (stereo not drawn),7,1
CCN(CC)CCNC(=O)CN1N=C(c2ccc(Cl)cc2)CCC1=O,0,-92
COc1ccc(OCCC(=O)O)cc1,.,-3
SMILES,mHTT-CaM PPI inh,Pf apPOL inh
CCn1c(/C=C/c2cccnc2)nc2ccccc2c1=O,100*,-2
CN1CCN(CC(O)COc2c(F)cc(Br)cc2F)CC1 (stereo not drawn),-7,0
Nc1ccc2c(c1)/C(=C/c1ccccc1)c1ccccc1-2,100*,-1
COc1cccc(NC(=O)c2sc3cccc(Cl)c3c2Cl)c1,-6,-2
CC(C)CC(C(=O)Nc1cccc(O)c1)N1C(=O)c2ccccc2C1=O (stereo not drawn),10,-8
COc1cc(/C=C2\C(=O)Nc3ccc(F)cc32)cc(OC)c1OC,16,-7
Cc1ccc(N=Cc2c(C)c(Cl)c(C)c([N+](=O)[O-])c2O)c(O)c1,8,2
O=C(Nc1ccc2c(N3CCCC3)ncnc2c1)c1cccc(Br)c1,25,4
N#CC1=C2N=C(N)c3c(sc4c3CCCCC4)N2C2=C(C(=O)CCC2)C1c1cccnc1 (stereo not drawn),61*,-6
COc1ccc(Cl)cc1C(=O)N1CCN(C2=NN=C(c3cccs3)CS2)CC1,68*,5
Cc1ccc(N2C(=O)NC3CC2(C)Oc2ccc(Br)cc23)cc1Cl (stereo not drawn),55*,-4
COc1cc2c(cc1OC)CN(Cc1ccc(OCc3ccccc3)c(OC)c1)CC2,100*,0
Cc1[nH]c2ccccc2c1C(Nc1ccccn1)c1ccc([N+](=O)[O-])cc1 (stereo not drawn),97*,-1

# Source: PubChem BioAssay (University of Kansas High Throughput Screening Laboratory)
